Results as given in PubChem BioAssay.
A number with no mark means an inactive call. The rule behind the calls is not given here.

These molecules were tested against Pantothenate synthetase (Mycobacterium tuberculosis (strain ATCC 25618 / H37Rv)) (UniProt P9WIL5) (assay: Coupled enzyme confirmation of inhibitors against recombinant Mtb PanC (AID 375;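 note: 0% = full reaction with vehicle and 100% = no enzyme background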)). Settings: coupled enzyme assay; at 10 µM, active compounds read high.
Pantothenate synthetase (Mycobacterium tuberculosis (strain ATCC 25618 / H37Rv)), sequence (P9WIL5 whole entry, looked up): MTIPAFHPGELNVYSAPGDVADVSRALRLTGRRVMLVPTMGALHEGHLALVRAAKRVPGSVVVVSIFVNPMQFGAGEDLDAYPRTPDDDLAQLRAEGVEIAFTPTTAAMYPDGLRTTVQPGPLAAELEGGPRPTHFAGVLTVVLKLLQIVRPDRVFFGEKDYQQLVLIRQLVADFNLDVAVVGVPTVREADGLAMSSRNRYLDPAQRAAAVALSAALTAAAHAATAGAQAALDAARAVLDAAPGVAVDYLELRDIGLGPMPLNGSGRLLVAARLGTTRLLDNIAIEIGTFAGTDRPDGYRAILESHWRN
Work on `COc1ccc(-n2nc(C(=O)NCC(=O)NCC3CCCO3)c3ccccc3c2=O)cc1` (stereo not drawn) yielded an inhibition of 0%.
Molecule `O=C(NCc1cccnc1)c1cccc(C(F)(F)F)c1` has an inhibition of 1%.
In the case of `CC(C)=CCSc1nnc(CCNC(=O)OC(C)(C)C)o1`, the inhibition was 3%.
For `COc1ccc(-c2nnn(CCc3nn[nH]n3)n2)cc1OC`, the inhibition was 0%.
`Cc1ccc(C(C(=O)NC2CCCCC2)N(C(=O)c2csnn2)C2CCCC2)o1` (stereo not drawn) gave an inhibition of 0%.
Work on `CC(C)OC(=O)CN1C(=O)C(C)(C)Oc2ccc(C(=O)NC3CC3)cc21` yielded an inhibition of 0%.
`CCCS(=O)(=O)Nc1c(C(=O)O)[nH]c2ccccc12` was tested, and the inhibition was 0%.
`O=S(c1ccsc1)c1ccsc1` showed an inhibition of 0%.
`N#Cc1ccc(COC(=O)Cn2nnc(-c3ccccc3)n2)cc1` was tested, and the inhibition was 0%.
`Nc1ccc(S(=O)(=O)c2ccc(N)cc2)cc1` was tested, and the inhibition was 0%.
For `CCC(=O)c1ccc(OCC(=O)N2CCc3cc(OC)c(OC)cc3C2)cc1`, the inhibition was 0%.
For `CCC(=O)Nc1ccc2nc(SCC(=O)N3CCCC3)sc2c1`, the inhibition was 0%.
`Cc1noc(COc2ccccc2OCC(O)CNC(C)(C)C)n1` (stereo not drawn) was tested, and the inhibition was 4%.
Molecule `Cc1ccc(S(=O)(=O)Nc2nc3ccccc3nc2NCc2ccco2)cc1` has an inhibition of 3%.
For `COc1cc(OC)c(C2C(C#N)=C(N)OC3=C2C(=O)CC(C)(C)C3)cc1OC` (stereo not drawn), the inhibition was 1%.
For `COc1ccc(-c2ccc(-c3noc(-c4ccccc4OC)n3)c(OC)n2)cc1`, the inhibition was 0%.
`Nc1scc(-c2ccncc2)c1Cl` gave an inhibition of 7%.
With `CCOc1ccccc1NC(=O)CCN1CCN(S(=O)(=O)c2ccc(Br)cc2)CC1` the inhibition was 0%.
